Assay outcomes (PubChem BioAssay)
This excerpt belongs to a sample that is enriched for hits.
ROC1-CUL1 inh: human ROC1-CUL1 E3 ligase inhibition; AID 1347404; in vitro K48 di-Ub FRET, acceptor:donor ratio, 45 min; inhibition, % at 10 µM; 140,000 compounds, 0.6% hits; P62877+Q13616; in the data active means inhibition above about 25%
Starred values were filed as active, the others as inactive.

How did CS(=O)(=O)c1ncc(CN2CCC(C(=O)c3ccccc3)CC2)n1CC1CCCO1 (stereo unspecified) do in these assays?
ROC1-CUL1 inh: 4.0

How did Cc1sc2nc(-c3ccc(-c4ccc(C(=O)O)cc4)o3)[nH]c(=O)c2c1C do in these assays?
ROC1-CUL1 inh: -2.1

Results for Cc1[nH]n(-c2ccccc2)c(=O)c1C(C[N+](=O)[O-])c1ccc(Br)cc1 (stereo unspecified) ?
ROC1-CUL1 inh: 69.7*

Results for Fc1ccccc1-c1n[nH]c2c1CN(Cc1ccccn1)CC2 ?
ROC1-CUL1 inh: -8.1

How did CCSc1nc(N2CCOCC2)c2c(c1C#N)CC(C)(C)SC2 do in these assays?
ROC1-CUL1 inh: -4.9

How did CC(C)CNC(=O)c1coc(COc2cccc3cccnc23)n1 do in these assays?
ROC1-CUL1 inh: 6.4

Results for C=CCn1c(=O)c2c(nc3n(-c4cccc(OC)c4)c(C)cn23)n(C)c1=O ?
ROC1-CUL1 inh: 0.0

What do the screens show for `CCC(C)NC(=O)c1ccc(OC(C)CC)cc1` (stereo unspecified)?
ROC1-CUL1 inh: 2.4

What do the screens show for `Fc1ccc(-c2n[nH]c(=S)n2-c2ccccc2)cc1`?
ROC1-CUL1 inh: 36.0*

Results for Nc1nnc(CSCc2ccccc2F)s1 ?
ROC1-CUL1 inh: 4.8

Results for CCCCN1C(=O)C(=O)N(c2ccccc2)C1=S ?
ROC1-CUL1 inh: 1.4

What do the screens show for `C=CCSc1nnc2c(n1)OC(c1ccc(OCC)c(C)c1)N(C(C)=O)c1ccccc1-2` (stereo unspecified)?
ROC1-CUL1 inh: -5.9

How did CCOC(=O)C1(Cc2ccccc2C)CCCN(S(=O)(=O)c2c(C)noc2C)C1 (stereo unspecified) do in these assays?
ROC1-CUL1 inh: -3.2

Results for CN(C(=O)c1ccncc1)C1CCCN(CCc2ccccc2)C1 (stereo unspecified) ?
ROC1-CUL1 inh: 0.3

Results for O=C(O)C(Cc1ccccc1)N1C(=O)/C(=C/c2ccc(Cl)cc2)SC1=S (stereo unspecified) ?
ROC1-CUL1 inh: 79.2*

How did O=c1n(Cc2ccc(Cl)cc2)c2cc(N3CCCCC3)c([N+](=O)[O-])cc2n1Cc1ccc(Cl)cc1 do in these assays?
ROC1-CUL1 inh: -12.2

What do the screens show for `CC(=C/C(=O)O)/C=C/c1ccc(Cl)o1`?
ROC1-CUL1 inh: -0.5

How did Cc1nonc1C(=O)N=Nc1c2ccccc2c2nc3no[nH]c3nc12 do in these assays?
ROC1-CUL1 inh: 44.6*

What do the screens show for `O=C1/C(=C\c2cccc(F)c2)SC(=S)N1c1cccc(C(F)(F)F)c1`?
ROC1-CUL1 inh: -0.9

How did NC(=O)CSc1nc(N2CCOCC2)nc(N2CCOCC2)n1 do in these assays?
ROC1-CUL1 inh: 49.7*

What do the screens show for `CCOc1ccc2c(c1)-c1c(ssc1=Nc1cccc(NC(C)=O)c1)C(C)(C)N2`?
ROC1-CUL1 inh: 9.9

What do the screens show for `COc1cc(C(c2c(C)[nH]n(-c3ccccc3)c2=O)c2c(C)[nH]n(-c3ccccc3)c2=O)ccc1C`?
ROC1-CUL1 inh: -17.4

How did COc1ccc(C2C3=C(CC(C)(C)CC3=O)N(c3cccnc3)C(=N)C2C#N)cc1CN1CCOCC1 (stereo unspecified) do in these assays?
ROC1-CUL1 inh: 9.0

How did Cc1ccc(S(=O)(=O)N2CCCC(CNC(=O)c3ccco3)C2)s1 (stereo unspecified) do in these assays?
ROC1-CUL1 inh: -0.5

What do the screens show for `O=C(c1ccccc1)c1cccc(-c2nc(-c3cc([N+](=O)[O-])ccc3O)[nH]c2-c2ccccc2)c1`?
ROC1-CUL1 inh: 0.2

Results for COC(=O)/C(C#N)=C/c1c(OC)[nH]c2ccccc12 ?
ROC1-CUL1 inh: -10.0

How did O=C1NN(c2ccc(I)cc2)C(=O)/C1=C\c1ccc(-c2cccc(C(=O)O)c2)o1 do in these assays?
ROC1-CUL1 inh: 32.5*

Results for COc1cccc(CNC(=O)N2CCC(Cn3cc(CO)nn3)CC2)c1 ?
ROC1-CUL1 inh: 36.0*

What do the screens show for `CCc1ccc(N2NC(=O)/C(=C/c3ccc(-c4ccccc4F)o3)C2=O)cc1`?
ROC1-CUL1 inh: -1.2

Results for Cc1cc(=O)oc2cc(OC(=O)c3ccc(=O)oc3)ccc12 ?
ROC1-CUL1 inh: 8.4

How did N#CC1C(=N)Oc2n[nH]c(-c3ccc(Cl)c(Cl)c3)c2C1c1cc(Br)c(O)c(Br)c1 (stereo unspecified) do in these assays?
ROC1-CUL1 inh: 1.5

Results for CCOc1cc(C=C2C(=O)NC(=S)NC2=O)cc(Br)c1OCc1ccc(C(=O)O)cc1 ?
ROC1-CUL1 inh: 4.1

Results for CCn1cc(CNC2CCCN(Cc3ccccc3F)C2)c(C)n1 (stereo unspecified) ?
ROC1-CUL1 inh: -3.8

How did Cc1c(C)n2c3c(=O)n(CCCO)c(=O)n(C)c3nc2n1-c1ccccc1 do in these assays?
ROC1-CUL1 inh: -8.3

What do the screens show for `Cc1nc2c(nc1Cl)c(=O)n(C)c(=O)n2C`?
ROC1-CUL1 inh: -5.2

Results for CCOC(=O)c1cccc2c1N[C@@H](c1ccc(F)cc1)[C@H]1CC=C[C@@H]21 ?
ROC1-CUL1 inh: 10.2

Results for CC1=NC(=S)NC(c2ccccc2Br)C1C(=O)Nc1ccc(C)cc1 (stereo unspecified) ?
ROC1-CUL1 inh: -3.8

Results for CC1C(=NS(=O)(=O)c2cccs2)C(=O)N(c2ccccc2)N1C (stereo unspecified) ?
ROC1-CUL1 inh: 12.6

What do the screens show for `COc1c(Cl)cc2c(c1Cl)NC(=O)C(Cl)(Cl)C2=O`?
ROC1-CUL1 inh: 45.5*

Results for CN(C)c1ccc(NC(=S)Nc2ccc3snnc3c2)cc1 ?
ROC1-CUL1 inh: 8.9

How did COc1cc2ccccc2cc1C(=O)Nc1ccc2c(c1)NC(c1ccc(C)c(C)c1)O2 (stereo unspecified) do in these assays?
ROC1-CUL1 inh: -0.6

Results for N#C/C(=C\C=C(/Cl)c1ccccc1)C(N)=O ?
ROC1-CUL1 inh: 37.5*

How did CCOC(=O)c1cccc(NC(=O)C(C)CC)c1 (stereo unspecified) do in these assays?
ROC1-CUL1 inh: -12.5

What do the screens show for `Cc1cccc(C(=O)N2CCC(N3CCCC(C(=O)NC4CC4)C3)CC2)c1` (stereo unspecified)?
ROC1-CUL1 inh: 11.4

How did CNc1ncnc(Sc2c(Br)c(=O)n(C)c(=O)n2C)c1N do in these assays?
ROC1-CUL1 inh: 80.5*

Results for COc1cccc2c1NC(=O)C(Cl)(Cl)C2=O ?
ROC1-CUL1 inh: -2.5

Results for Cc1ncccc1C(=O)N1CCC(C2CCN(Cc3cccc(F)c3F)CC2)C1 (stereo unspecified) ?
ROC1-CUL1 inh: 2.3

How did Cc1cc(C)nc(NS(=O)(=O)c2ccc(NC(=O)c3ccc(Cl)cc3Cl)cc2)n1 do in these assays?
ROC1-CUL1 inh: -4.7

What do the screens show for `O=C1C2=CC(C=NCC(O)CO)C(=O)N2c2ccccc21` (stereo unspecified)?
ROC1-CUL1 inh: 25.3*

Results for Cc1ccc(C(=O)CC(=O)C(F)(F)F)s1 ?
ROC1-CUL1 inh: 2.9

How did O=C(O)c1ccccc1-c1occ(C(=O)c2ccccc2)c1C(=O)O do in these assays?
ROC1-CUL1 inh: 8.9

What do the screens show for `CCOC(=O)C1=C(C)N=c2s/c(=C/c3ccc(-c4cccc(Cl)c4)o3)c(=O)n2C1c1ccc(Cl)cc1` (stereo unspecified)?
ROC1-CUL1 inh: 6.7

How did Cn1c(Br)nc2c(N)ncnc21 do in these assays?
ROC1-CUL1 inh: 1.8

What do the screens show for `C=CCN1C(=O)/C(=C/c2cc(Br)cc(OC)c2OC)C(=O)NC1=S`?
ROC1-CUL1 inh: -0.6

How did O=[N+]([O-])c1cn(C(O)Cc2ccncc2)cn1 (stereo unspecified) do in these assays?
ROC1-CUL1 inh: 3.8

Results for CN=C1CC=C(Br)C=C(C(=O)/C=C/c2ccc(Cl)cc2Cl)C1=O ?
ROC1-CUL1 inh: 4.1

What do the screens show for `Cc1[nH]n(-c2ccccc2)c(=O)c1C(c1ccccc1O)c1c(C)[nH]n(-c2ccccc2)c1=O`?
ROC1-CUL1 inh: -6.5

What do the screens show for `CC(Oc1ccc(OCc2ccccc2)cc1)C(=O)NNC(=O)c1cc2ccccc2oc1=O` (stereo unspecified)?
ROC1-CUL1 inh: -1.8
